Reference: PubChem BioAssay AID588502 (Sanford-Burnham Center for Chemical Genomics, 2011)
Measured potencies and affinities stand elsewhere. Unmarked numbers belong to inactive results. No rule for the calls is given here.

Assay: dose response, counter-screen, biochemical, fluorescence, single-stranded RNase substrate (AID 588502)
Conditions: oligo substrate without MazF, fluorescence increase, 5 h

Question: For `CC1CCC(=NNS(=O)(=O)c2ccc([N+](=O)[O-])cc2)CC1` (stereo unspecified), which EC50 is on record?
Answer: > 99 µM
